Assay results published in PubChem BioAssay (NCI).
About 83,000 compounds went through this panel and 20% of them were active in at least one assay; those are over-represented in the sample as a whole.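 For each line, cells grew in 96-well plates with the test compound present at a single concentration for 48 hours.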 Unmarked numbers belong to inactive results. Active and inactive are the calls of the source. Rule for the calls: active = growth percent below 10; inactive = the rest.

Assays:
Test in all cases: NCI-60 one-dose screen, 48 h (100 = growth as untreated, 0 = no growth, -100 = all killed)
Settings in all cases: 10 µM unless noted
NCI-H23 lung = tested on: NCI-H23 lung
NCI-H226 lung = tested on: NCI-H226 lung
NCI-H322M lung = tested on: NCI-H322M lung
HOP-62 NSCLC = tested on: HOP-62 NSCLC
HOP-92 NSCLC = tested on: HOP-92 NSCLC
NCI-H522 lung = tested on: NCI-H522 lung
A549/ATCC NSCLC = tested on: A549/ATCC NSCLC
786-0 renal = tested on: 786-0 renal
COLO 205 colon = tested on: COLO 205 colon
DU-145 prostate = tested on: DU-145 prostate
K-562 leukemia = tested on: K-562 leukemia
MALME-3M melanoma = tested on: MALME-3M melanoma
MDA-MB-231 breast = tested on: MDA-MB-231 breast
RXF 393 renal = tested on: RXF 393 renal
SF-268 CNS = tested on: SF-268 CNS
SF-295 CNS = tested on: SF-295 CNS
SF-539 CNS = tested on: SF-539 CNS
UACC-257 melanoma = tested on: UACC-257 melanoma
M14 melanoma = tested on: M14 melanoma
NCI-H460 lung = tested on: NCI-H460 lung

Compound | growth (NCI-H23 lung) | growth (NCI-H226 lung) | growth (NCI-H322M lung) | growth (HOP-62 NSCLC) | growth (HOP-92 NSCLC) | growth (NCI-H522 lung) | growth (A549/ATCC NSCLC) | growth (786-0 renal) | growth (COLO 205 colon) | growth (DU-145 prostate) | growth (K-562 leukemia) | growth (MALME-3M melanoma) | growth (MDA-MB-231 breast) | growth (RXF 393 renal) | growth (SF-268 CNS) | growth (SF-295 CNS) | growth (SF-539 CNS) | growth (UACC-257 melanoma) | growth (M14 melanoma) | growth (NCI-H460 lung)
O=C(Nc1ccc(Cl)cc1F)c1cc(Cl)ccc1O | -20% (active) | -9.16% (active) | -11.1% (active) | 7.55% (active) | -21.7% (active) | -3.15% (active) | 7.91% (active) | -0.322% (active) | 22.2% | 12.5% | 4.51% (active) | -32.2% (active) | -34.5% (active) | -12.7% (active) | 7.67% (active) | -69.5% (active) | 4.82% (active) | -17.9% (active) | -12.3% (active) | –
CCOC(=O)Nc1ccc(-c2nc(-c3cccc(OC)c3)c(-c3ccnc(Br)c3)[nH]2)cc1 | 31.7% | 46.4% | 45.7% | 30.2% | 42.2% | 30.2% | 36.9% | 9.61% (active) | 49.2% | 51.9% | 11.9% | 40.5% | 41.2% | -27% (active) | 51.9% | -36.1% (active) | 21.7% | 56.1% | 36% | –
Cc1ccc(C(=O)N/N=C/c2cccc([N+](=O)[O-])c2)cn1 | 101% | 90% | 97.1% | 98.7% | 91.4% | 84.8% | 92.1% | 31.4% | 112% | 100% | 101% | 114% | 95.6% | 110% | 110% | 107% | 98.6% | 95.6% | 112% | –
COc1cc(/C=C/c2ccccc2)cc(OC)c1 | 86.6% | 92% | – | 108% | 69.9% | 84.1% | 95.4% | 97.9% | 114% | 94.3% | 93% | 105% | 91% | 118% | 92.7% | 95.7% | 93.1% | 103% | 101% | 106%
Cc1nn(-c2ccccc2)c(-n2ccnc2)c1/C=N/Nc1nc(-c2ccc(Cl)c(Cl)c2)cs1 | 12.5% | 51.9% | – | 10.8% | -22.9% (active) | 31.5% | -8.24% (active) | 20.7% | 52.1% | 2.44% (active) | 18.7% | 22.5% | 6.68% (active) | -1.62% (active) | 41.8% | 57.7% | 59.3% | 62.7% | 45.1% | 3.5% (active)
CCCCOc1ccc(/C=N/NC(N)=S)cc1 | 87.6% | 68.9% | – | 116% | 68.2% | 8.46% (active) | 91.4% | 68.3% | 85% | 95.6% | 65% | 90.2% | 55.7% | 85.7% | 88.7% | 96.9% | 78.9% | 78.4% | 78% | –
Cc1ccc(S(=O)(=O)N/N=C/C2(c3ccccc3)CC2)cc1 | 101% | 113% | – | 99% | 90.5% | 105% | 82% | 112% | 116% | 114% | 97.8% | 110% | 102% | 94.4% | 111% | 94.7% | 114% | 99.7% | 115% | 95.1%
Cc1nc(NC(=O)COc2ccc(/C=C3\Cc4ccc(Cl)cc4C3=O)cc2)sc1C | 100% | 99.2% | – | 102% | 88.9% | 78.9% | 105% | 103% | 120% | 112% | 106% | 238% | 93.7% | 135% | 119% | 110% | 101% | 110% | 114% | 101%
